The record followed here is PubChem BioAssay (EPA / NIEHS).

Read-out in test [1]: E-selectin (Homo sapiens) (UniProt P16581)
Kind of test: BSK_SAg_Eselectin: BioMAP Diversity Plus: SAg Assay for Eselectin Biomarker Activity (AID 2283091). Particulars: primary human HUVEC with PBMC; actives raise or lower the signal. In outline: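 Co-culture: HUVEC + PBMC. Dose compound; 24 h. ELISA for E-selectin. Bidirectional fit vs DMSO.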

Read-out in test [2]: Monokine induced gamma interferon (MIG), CXCL9 (gene 4283)
Briefly: BSK_SAg_MIG: BioMAP Diversity Plus: SAg Assay for Monokine induced gamma interferon (MIG) Biomarker Activity (AID 2283092). To be noted: primary human HUVEC with PBMC; actives raise or lower the signal. In outline:
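HUVEC plus human PBMC co-culture, chemicals dosed and MIG (CXCL9) quantified by ELISA at 24 h. Bidirectional curve fitting against DMSO as negative control and baseline, so both gain and loss of signal count as activity.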

Test [3] can be described thus: BSK_SAg_PBMCCytotoxicity: PBMC Cytotoxicity Assessment in the BioMAP Diversity Plus: SAg Assay (AID 2283093).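 For AC50: PBMC superantigen activated with SEB plus TSST-1 one hour after compound addition.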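 Note: fitted both ways against DMSO so a hit may be loss or gain of signal.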 Particulars: primary human HUVEC with PBMC. In outline: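 PBMC viability by Alamar Blue reduction, fluorescence read at 546/580 nm after 6 h dye exposure. Cells were dosed 1 h before SEB plus TSST-1 activation (20 ng/mL final each), then held 90 h; endothelial/PBMC human co-culture.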

Read-out in test [4]: Interleukin-8 (IL8), CXCL8 (gene 3576)
Kind of test: BSK_SAg_IL8: BioMAP Diversity Plus: SAg Assay for Interleukin-8 (IL8) Biomarker Activity (AID 2283094). To be noted: primary human HUVEC with PBMC; actives raise or lower the signal. In outline: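 HUVEC/PBMC co-culture, 24 h post-dose; IL-8 by ELISA. Gain or loss of signal fitted bidirectionally vs DMSO baseline.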

The nature of test [5]: BSK_SAg_Proliferation: Cell Proliferation Assessment in the BioMAP Diversity Plus: SAg Assay (AID 2283095).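 Note: relative cell number as total protein by SRB absorbance in sub-confluent culture.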 To be noted: primary human HUVEC with PBMC. In outline: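 HUVEC/PBMC co-culture, 96-well. TCA-fixed (10%), 0.1% SRB stain, A560 at 96 h. Protein content used as viability readout; bidirectional fitting vs DMSO control.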
A short description of test [6]: BSK_SAg_SRB: Viability Assessment in the BioMAP Diversity Plus: SAg Assay (AID 2283096).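 Note: cells read one day after compound addition; hits may be either gain or loss of signal compared with DMSO.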 Particulars: primary human HUVEC with PBMC. In outline: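 Compounds were added to a human vascular co-culture of umbilical vein endothelium and PBMC. After 24 h, parallel cultures were fixed with 10% TCA, stained with 0.1% sulforhodamine B and read at 560 nm. Gain or loss of signal was fitted relative to DMSO.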

The source made the active and inactive calls. Rule for the calls: active = hit-call score of the fitted dose curve at least 0.9, where 1 is the maximum; inactive = score below 0.9.

Chain of E-selectin (Homo sapiens) (P16581 whole entry, looked up): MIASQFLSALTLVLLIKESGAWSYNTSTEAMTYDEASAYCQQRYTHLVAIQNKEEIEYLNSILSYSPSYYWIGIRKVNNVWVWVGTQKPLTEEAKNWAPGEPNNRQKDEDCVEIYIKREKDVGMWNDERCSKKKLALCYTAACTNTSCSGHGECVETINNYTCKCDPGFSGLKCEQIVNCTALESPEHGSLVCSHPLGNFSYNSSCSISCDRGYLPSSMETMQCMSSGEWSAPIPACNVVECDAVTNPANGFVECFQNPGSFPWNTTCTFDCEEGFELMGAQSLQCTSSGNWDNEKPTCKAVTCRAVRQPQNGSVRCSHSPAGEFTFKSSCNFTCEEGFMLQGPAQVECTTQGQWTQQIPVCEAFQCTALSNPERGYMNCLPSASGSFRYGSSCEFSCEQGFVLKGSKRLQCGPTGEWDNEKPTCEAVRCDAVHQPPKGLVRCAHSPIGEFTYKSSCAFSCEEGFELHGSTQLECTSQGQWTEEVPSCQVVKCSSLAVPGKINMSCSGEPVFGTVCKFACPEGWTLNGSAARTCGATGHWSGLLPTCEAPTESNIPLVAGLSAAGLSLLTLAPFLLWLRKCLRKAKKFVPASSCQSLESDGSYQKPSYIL

As for `C[Si](C)(C)C(F)(F)C(F)(F)C(F)(F)F`, the outcome in test [1], in test [2], in test [3], in test [4], in test [5] and in test [6] was inactive.

For `Cn1cc[nH]c1=S`, the outcome in test [1], in test [2], in test [3], in test [4], in test [5] and in test [6] was inactive.

In the case of `O=C(Cl)C(F)(F)C(F)(F)C(F)(F)C(=O)Cl`, the result in test [1], in test [2], in test [3], in test [4], in test [5] and in test [6] was inactive.

Take `CC(C)CCCCCCOC(=O)C1CCCCC1C(=O)OCCCCCCC(C)C` (configuration not stated): the result in test [1], in test [2], in test [4], in test [5] and in test [6] was inactive. The AC50 in test [3] is 3.51 µM (active).

With `CCc1cccc(CC)c1N`, the outcome in test [1], in test [2], in test [3], in test [4], in test [5] and in test [6] was inactive.

As for `O=C(O)c1ccc2c(c1)nc(C(=O)NC1CCN(C3CC3)CC1)n2Cc1cc(-c2ccc(Cl)s2)on1`, the result in test [1], in test [2], in test [3], in test [4], in test [5] and in test [6] was inactive.

Consider `CCc1ccc(O)c(C(C)(C)C)c1`, for which the AC50 is 29.6 µM (active) in test [1], 34.7 µM (active) in test [3], 33 µM (active) in test [5] and 35.8 µM (active) in test [6]. The outcome in test [2] and in test [4] was inactive.

For the compound `CCCOc1ccc(S(=O)(=O)N2CCN(CC)CC2)cc1-c1nc2c(CC)n(Cc3ccccn3)nc2c(=O)[nH]1`, the result in test [1], in test [2], in test [3], in test [4], in test [5] and in test [6] was inactive.

Consider `OCc1ccccc1`, for which the result in test [1], in test [2], in test [3], in test [4], in test [5] and in test [6] was inactive.

In the case of `NCC(F)(F)C(F)(F)C(F)(F)C(F)(F)F`, the result in test [1], in test [2], in test [3], in test [4], in test [5] and in test [6] was inactive.

As for `NC(N)=O`, the outcome in test [1], in test [2], in test [3], in test [4], in test [5] and in test [6] was inactive.

`CC(C)C(=O)Nc1ccc([N+](=O)[O-])c(C(F)(F)F)c1`: the result in test [1], in test [2], in test [3], in test [4], in test [5] and in test [6] was inactive.

Regarding `c1ccc2cc3ccccc3cc2c1`, the outcome in test [1], in test [2], in test [3], in test [4], in test [5] and in test [6] was inactive.

Regarding `Cn1c(=O)c2[nH]cnc2n(C)c1=O`, the outcome in test [1], in test [2], in test [3], in test [4], in test [5] and in test [6] was inactive.

Take `O=C(O)c1cccc(C(=O)O)c1`: the outcome in test [1], in test [2], in test [3], in test [4], in test [5] and in test [6] was inactive.

As to `OC(CCl)CCl`, the outcome in test [1], in test [2], in test [3], in test [4], in test [5] and in test [6] was inactive.

In the case of `CC[C@H](C)C(=O)O[C@H]1C[C@H](O)C=C2C=C[C@H](C)[C@H](CC[C@@H](O)C[C@@H](O)CC(=O)O)[C@H]21`, the results for the concentration at half-maximal activity (AC50) in test [1] and in test [4] were 7.03 µM (active) and 11.9 µM (active), respectively. Besides, the result in test [2], in test [3], in test [5] and in test [6] was inactive.

As to `Nc1ccn([C@@H]2O[C@H](CO)[C@@H](O)[C@@H]2O)c(=O)n1`, the AC50 in test [1] was 8.71 µM (active); in test [3] it was 12 µM (active); in test [5], 14.1 µM (active); in test [6], 20 µM (active). Moreover, the result in test [2] and in test [4] was inactive.

Regarding `OCCNCCO`, the outcome in test [1], in test [2], in test [3], in test [4], in test [5] and in test [6] was inactive.

As to `FC(F)C(F)(F)COCC1CO1` (configuration not stated), the outcome in test [1], in test [2], in test [3], in test [4], in test [5] and in test [6] was inactive.

`CC(C)CC(C)O` (configuration not stated): the outcome in test [1], in test [2], in test [3], in test [4], in test [5] and in test [6] was inactive.

In the case of `COS(C)(=O)=O`, the result in test [1], in test [2], in test [3], in test [4], in test [5] and in test [6] was inactive.

Regarding `CCCc1ccccc1`, the outcome in test [1], in test [2], in test [3], in test [4], in test [5] and in test [6] was inactive.

Consider `Cc1ncc([C@@H](CCCCCCc2ccc3c(n2)NCCC3)CC(=O)O)cn1`, for which the outcome in test [1], in test [2], in test [3], in test [4], in test [5] and in test [6] was inactive.

For the compound `CCCCCOC(C)=O`, the outcome in test [1], in test [2], in test [4] and in test [6] was inactive. For the same compound, the half-maximal activity concentration (AC50) is 30.3 µM (active) in test [3] and 15.1 µM (active) in test [5].

With `FC(F)(F)COC(OCC(F)(F)F)OCC(F)(F)F`, the result in test [1], in test [2], in test [3], in test [4], in test [5] and in test [6] was inactive.

Consider `NC(=O)N1c2ccccc2C=Cc2ccccc21`, for which the result in test [1], in test [2], in test [3], in test [4], in test [5] and in test [6] was inactive.

On to `CCOc1ccc2[nH]cc(C(=O)NCc3ccccc3)c(=O)c2n1`, for which the result in test [1], in test [2], in test [3], in test [4], in test [5] and in test [6] was inactive.

As for `O=C(NO)C1(NS(=O)(=O)c2ccc(Oc3ccc(F)cc3)cc2)CCOCC1`, the result in test [1], in test [2], in test [3], in test [4], in test [5] and in test [6] was inactive.

Take `OCC(CO)(CO)CO`: the outcome in test [1], in test [2], in test [3], in test [4], in test [5] and in test [6] was inactive.

In the case of `S=P(N1CC1)(N1CC1)N1CC1`, the result in test [1], in test [2], in test [3], in test [4] and in test [6] was inactive. In addition, in test [5], the AC50 was 4.15 µM (active).

In the case of `OC[C@H]1O[C@@H]2O[C@H]3[C@H](O)[C@@H](O)[C@@H](O[C@H]4[C@H](O)[C@@H](O)[C@@H](O[C@H]5[C@H](O)[C@@H](O)[C@@H](O[C@H]6[C@H](O)[C@@H](O)[C@@H](O[C@H]7[C@H](O)[C@@H](O)[C@@H](O[C@H]1[C@H](O)[C@H]2O)O[C@@H]7CO)O[C@@H]6CO)O[C@@H]5CO)O[C@@H]4CO)O[C@@H]3CO`, the outcome in test [1], in test [2], in test [3], in test [4], in test [5] and in test [6] was inactive.

For `COc1cc2c(c(OC)c1OC)-c1ccc(OC)c(=O)cc1[C@@H](NC(C)=O)CC2`, the result in test [1], in test [2], in test [3] and in test [4] was inactive. Further, the results for the concentration at half-maximal activity (AC50) in test [5] and in test [6] were 0.34 µM (active) and 0.204 µM (active), respectively.

In the case of `CCCCOC(=O)c1ccccc1`, the result in test [1], in test [2], in test [3], in test [4], in test [5] and in test [6] was inactive.

In the case of `OCCOCCOCCO`, the result in test [1], in test [2], in test [3], in test [4], in test [5] and in test [6] was inactive.

Turning to `CCOC(N)=O`, the outcome in test [1], in test [2], in test [3], in test [4], in test [5] and in test [6] was inactive.

For `C[C@]12C=CC(=O)C=C1CC[C@H]1[C@@H]3C[C@@H](O)[C@](O)(C(=O)CO)[C@@]3(C)C[C@H](O)[C@@]12F`, the AC50 in test [1] was 3.66 µM (active). Moreover, the outcome in test [2], in test [3], in test [4], in test [5] and in test [6] was inactive.

As to `Cc1cccc(O)c1C`, the result in test [1], in test [2], in test [3], in test [4], in test [5] and in test [6] was inactive.

Turning to `CCn1nc(C)c2c1C(=O)NCC(c1ccc(O)cc1)=N2`, the AC50 was 0.435 µM (active) in test [1] and 20 µM (active) in test [5]. Also, the outcome in test [2], in test [3], in test [4] and in test [6] was inactive.

In the case of `FC(F)=C(F)C(F)(F)C(F)(F)C(F)(F)C(F)(F)C(F)(F)C(F)(F)F`, the result in test [1], in test [2], in test [3], in test [4], in test [5] and in test [6] was inactive.

`CC1(C)C(=O)N(Cl)C(=O)N1Cl`: the result in test [1], in test [2], in test [3], in test [4], in test [5] and in test [6] was inactive.

For `Cc1nccn1-c1ccc(Sc2cccc(C3(C(N)=O)CCOCC3)c2)cc1`, the values for the AC50 in test [1], in test [4] and in test [5] were 8.95 µM (active), 5.42 µM (active) and 5.48 µM (active), respectively. In addition, the result in test [2], in test [3] and in test [6] was inactive.

In general, AC50 refers to the concentration giving half of the maximal activity seen.
